The text below walks through data of PubChem BioAssay AID1962 (The Scripps Research Institute Molecular Screening Center, 2009).

Where “and” joins values, the source holds several entries; their conditions need not be identical. Equal entries are not always repeated. In all, about 300,000 compounds went through this assay and about 2,500 (0.83%) were called active. The sample as a whole holds a higher share of actives than the screen did. Unmarked numbers belong to inactive results.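 Rule for the calls: active = inhibition above the mean of all tested compounds plus 3 SD, set per screening campaign (cut at about 24% in these data); inactive = the rest.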

The test concerns tRNA 2'-phosphotransferase TPT1 (Candida albicans SC5314). Put plainly: tRNA 2'-phosphotransferase blockers, C. albicans – biochemical, fluorescence polarization, primary screen (AID 1962).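 Note: plate controls were DMSO alone for no effect and ferristatin control at 100 nM for full effect.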 The note with it: recombinant caTPT1, FP RNA substrate dephosphorylation; at 5 µM; active compounds read high. Background: In fluorescence polarisation assays a small probe gives low polarisation when free and higher when bound to something large.
What is called inhibition is the relative decrease from the control value, in per cent. As to `CC(C)(C)c1ccc(CN2C(=O)CN=C(c3ccccc3)c3ccccc32)cc1`, the inhibition is 2.92%.

For `COc1cccc(C(=O)N2C[C@H]3C[C@@H](C2)c2cccc(=O)n2C3)c1`, the inhibition is -1.64%.

`O=C(O)COc1ccccc1/C=C1\C(=O)NC(=O)N(CCC2=CCCCC2)C1=O`: the inhibition was 7.72%.

As to `O=c1[nH]c(=O)n(-c2ccccc2)c(O)c1C=NC12CN3CN(CN(C3)C1)C2`, the inhibition is -4.46%.

With `COc1ccc(N2C(=O)/C(=C/c3ccco3)C(=O)NC2=S)cc1`, the inhibition is 36.7% (active).

Turning to `COc1cccc(N2C(=O)NC(=O)/C(=C\c3cn(C)c4ccccc34)C2=O)c1`, the inhibition is -73.3%.

Regarding `O=C1CC(=O)N(Cc2ccccc2)C(=O)N1CCCCCCN1C(=O)CC(=O)N(Cc2ccccc2)C1=O`, the inhibition was 71.4% (active).

As for `CN(C)C(=O)Oc1cc(OC(=O)N(C)C)cc(C(O)CNC(C)(C)C)c1` (stereo not given), the inhibition is -1.53% and -2.15%.

With `CCC1(C)CC(CCNCc2ccc(N(C)C)cc2)(c2ccc(F)cc2)CCO1` (stereo not given), the inhibition is 1.22%.

As to `CCCCC(=O)N/N=C/c1c(O)n(CC)c(=S)n(CC)c1=O`, the inhibition is 156% (active).

In the case of `O=C1NC(=O)N(Cc2ccco2)C(=O)/C1=C\c1cccn1CCOc1ccccc1`, the inhibition was 37.9% (active).

`COc1ccc(C2N3CC(C)(C)CN23)cc1` (stereo not given): the inhibition is 0.1%.

For `CCCCC(=O)N/N=C/c1c(O)n(CCC2=CCCCC2)c(=O)[nH]c1=O`, the inhibition is 0.99%.

Take `CN(c1ccccc1)c1ccc([N+](=O)[O-])c2nonc12`: the inhibition was 14.5%.

For `CNC(=O)Nc1ccc(C(O)(C(=O)OC)C(F)(F)F)cc1` (stereo not given), the inhibition was 0.47%.

Consider `CC/C(=N\NC(=O)c1ccccc1O)c1c(O)n(Cc2ccccc2)c(=O)[nH]c1=O`, for which the inhibition was 46.6% (active).

`Cc1cc(/C=C2/C(=O)NC(=O)N(Cc3ccco3)C2=O)c(C)n1-c1ccc(C(=O)O)cc1`: the inhibition was 22.2%.

On to `CC1CCCCN1Cc1cccnc1` (stereo not given), for which the inhibition is -4.61%.

`Cn1c(O)c(C=Nc2ccc3c(c2)CCC3)c(=O)n(C)c1=O`: the inhibition was -3.76%.

For the molecule `CCOc1ccc(-c2cc(C)[n+](CCN(CC)CC)c(-c3ccc(OCC)cc3)c2)cc1`, the inhibition is -0.45%.

For `CCC(=NCc1ccco1)c1c(O)n(Cc2ccccc2)c(=O)[nH]c1=O`, the inhibition is 3.72%.

Turning to `O=C1N=c2ccccc2=C/C1=C\c1c(O)[nH]c(=S)[nH]c1=O`, the inhibition is -1.76%.

For the molecule `CCOCCc1c(O)[nH]c(=S)[nH]c1=O`, the inhibition was -3.07%.

Regarding `Cc1ccc(N2C(=O)NC(=O)C(CCc3ccncc3)(Cc3cccc(Cl)c3Cl)C2=O)cc1` (stereo not given), the inhibition is 3.87%.

In the case of `Fc1ccc(C2N3CCCN23)cc1` (stereo not given), the inhibition is -5.01%.

As for `O=C(CCCn1c(=O)[nH]c2cc(Cl)ccc2c1=O)N1CCC2(CC1)OCCO2`, the inhibition is 5.94%.

As to `CCOC(=O)C(O)(c1ccc(N=Cc2ccccc2O)c(C)c1)C(F)(F)F` (stereo not given), the inhibition is 9.39%.

For `Cc1ccc(-n2c(-c3ccc([N+](=O)[O-])cc3)nc3ccccc3c2=O)cc1`, the inhibition is -3%.

On to `COc1ccccc1N=Nc1c(O)[nH]c(=S)[nH]c1=O`, for which the inhibition was 49.2% (active).

As for `CC(C)n1c(=O)c(C=Nc2ccc(Br)cc2)c(O)n(Cc2ccco2)c1=O`, the inhibition was 27.9% (active).

As to `CCN1C(=O)C(=Cc2c(C)n(CC(=O)NCC3CCCO3)c3ccccc23)C(=O)N(CC)C1=S` (stereo not given), the inhibition was 24.2% (active).

Turning to `COC(=O)COc1cc(C)cc2oc(=O)c3c(c12)CCCC3`, the inhibition was -2.95%.

Regarding `O=C(N/N=C/c1c(O)n(Cc2ccccc2)c(=O)[nH]c1=O)c1ccccc1`, the inhibition was 2.3%.

On to `COc1ccc(CN2C(=O)NC(=O)/C(=C\c3ccc(OC)c(OC)c3OC)C2=O)cc1`, for which the inhibition is 10.5%.

For the molecule `CN(C)CCCN=Cc1c(O)n(Cc2ccco2)c(=O)[nH]c1=O`, the inhibition is 1.6%.

Take `O=C1NC(=O)N(Cc2ccco2)C(=O)/C1=C\c1ccc(-c2ccc(F)cc2)o1`: the inhibition is 27.9% (active).

In the case of `O=C1NC(=O)N(CCc2ccc(F)cc2)C(=O)/C1=C/C=C/c1ccccc1`, the inhibition is 13.3%.

Take `CCCCC(=O)N/N=C/c1c(O)n(-c2ccccc2)c(=O)[nH]c1=O`: the inhibition is -0.86%.

For the molecule `CC(C)Nc1nc(Cl)nc(NC(C)C)n1`, the inhibition was -2.15%.

`COc1cc2nc(N3CCN(C(=O)[C@@H]4CCCO4)CC3)nc(N)c2cc1OC`: the inhibition is -1.38%.

For `COc1ccc2c(c1)[C@]13CCCCC1C(C2)N(C)CC3` (stereo not given in full), the inhibition was -1.13%.

Consider `O=C(CN1CCCC1=O)NCCc1ccccc1`, for which the inhibition was -1.43%.

For `CCOC(=O)c1c(C)c(C(=O)N2CCC3(CC2)OCCO3)c(C)n1CC`, the inhibition was 1.34%.

Take `O=C(C1CC(=O)N(C2CCCC2)C1)N1CCC2(CC1)OCCO2` (stereo not given): the inhibition is -0.68%.

For the molecule `O=C(COc1ccc2ccccc2c1)N1CCN(Cc2ccncc2)CC1`, the inhibition is -1.1%.
